Screen size: about 39,000 compounds; about 1,500 (3.8%) were called active. The list comes from a sample in which actives are over-represented; it also holds similar structures and randomly drawn compounds.

This assay concerns HSkMC (human skeletal muscle cells). Briefly: cytotoxicity call (relative viability < 0.9). The settings on record: 10 µM.
As to `COc1ccc2c3c(n(c2c1)C)[C@H](CO)N(C[C@]13CN(C1)C(=O)CN(C)C)C(=O)CN(C)C`, the cytotoxicity call is “inactive”. Then `COc1ccc(S(=O)(=O)Nc2ccc3c(c2)C(=O)N([C@@H](C)CO)C[C@@H](C)[C@@H](CN(C)C(=O)Nc2ccccc2)OCCCC[C@@H](C)O3)cc1`, with “inactive”; and `COc1cc(N2CCC(N)CC2)ccc1Nc1ncc(Cl)c(-c2c[nH]c3ccccc23)n1`, with “active”. Then `C[C@H](CO)N1C[C@H](C)[C@@H](CN(C)C(=O)NC2CCCCC2)Oc2c(NC(=O)Nc3cccc4ccccc34)cccc2C1=O`, with “active”; and `O=C(Nc1cc(Cl)cc(Cl)c1O)c1c(O)c(Cl)cc(Cl)c1Cl`, with “inactive”. Then `COc1ccc2c3c([nH]c2c1)[C@H](CO)N(CC1CCCC1)C[C@]13CCN(CC1)C(=O)Nc1cccc(c1)F`, with “inactive”. As for `C[C@H](CO)N1C[C@H](C)[C@@H](CN(C)Cc2ccc(C(F)(F)F)cc2)Oc2ccc(NC(=O)Nc3ccc4c(c3)OCO4)cc2C1=O`, the cytotoxicity call was “inactive”. Next, `C=CCC[C@H](Cc1ccc(F)cc1)C(=O)OC[C@@H](Cc1c[nH]c2ccccc12)NC(=O)[C@H](CC=C)CC(=O)N(CCO)Cc1ccccc1`: “active”; `c1ccc2c(c1)-c1ccc3ccc4cccc5cc-2c1c3c45`: “inactive”; `C[C@H]1CCCCO[C@@H](CN(C)Cc2ccncc2)[C@@H](C)CN([C@@H](C)CO)C(=O)c2cc(NC(=O)C3CCCCC3)ccc2O1`: “inactive”. `C[C@@H]1CN([C@H](C)CO)C(=O)c2cc(NC(=O)Nc3cccc4ccccc34)ccc2O[C@H]1CN(C)Cc1ccc(-c2ccccc2)cc1`: the cytotoxicity call is “inactive”. Then `CCOC(=O)c1ccc(N)cc1`, with “inactive”; and `CC(C)NC(=O)N(C)C[C@H]1Oc2c(NS(=O)(=O)c3ccccc3)cccc2C(=O)N([C@@H](C)CO)C[C@@H]1C`, with “inactive”. Next, `Cc1noc(C)c1S(=O)(=O)N(C)C[C@@H]1Oc2ccc(NC(=O)CCC(F)(F)F)cc2CC(=O)N([C@H](C)CO)C[C@H]1C`: “inactive”. Next, `C[C@H]1CCCCO[C@H](CN(C)Cc2ccc(C(F)(F)F)cc2)[C@@H](C)CN([C@@H](C)CO)C(=O)c2cc(NC(=O)Nc3ccc(C(F)(F)F)cc3)ccc2O1`: “inactive”; `C[C@@H]1CN([C@@H](C)CO)C(=O)CCCn2nncc2CO[C@H]1CN(C)C(=O)Nc1cccc(Oc2ccccn2)c1`: “inactive”.

`Cc1ccc(S(=O)(=O)Nc2ccc3c(c2)CC(=O)N([C@@H](C)CO)C[C@H](C)[C@@H](CN(C)Cc2ccc(Oc4ccccc4)cc2)O3)cc1`: the cytotoxicity call is “active”. For `COc1ccc(S(=O)(=O)Nc2ccc3c(c2)CC(=O)N([C@@H](C)CO)C[C@@H](C)[C@@H](CN(C)S(=O)(=O)c2c(C)noc2C)O3)cc1`, the cytotoxicity call is “inactive”.

These data come from the antibiotic and cytotoxicity screens of Wong et al. (2023).
